Screening data from PubChem BioAssay.
Pf growth 96h: Primary qHTS for delayed death inhibitors of the malarial parasite plastid, 96 hour incubation | P. falciparum luciferase reporter growth, 96 h | Potency, µM (top dose mostly 28.7 µM), inactives show at the top dose activity change, negative = inhibition, hits mostly inhibitors | 6.9% of 320,000 active | AID 504834, 2011; further: potency means the concentration at half of the fitted maximal effect; on the % scale 0 is the no-effect control and ±100 the full control effect
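Parasite growth measured via integrated firefly luciferase reporter in P. falciparum. Infected erythrocytes at 2% hematocrit, 0.05% parasitemia final were treated 96 hours at 37 C under 5% CO2, and luminescence was read.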
Pf growth 48h: Primary qHTS for delayed death inhibitors of the malarial parasite plastid, 48 hour incubation; P. falciparum luciferase growth in erythrocytes, 48 h; Potency, µM (titrated, usually from 28.7 µM), for the others: at the highest dose activity change, negative = inhibition, actives largely listed as inhibitors; 5.9% of 310,000 active; further: potency means the concentration at half of the fitted maximal effect; on the % scale 0 is the no-effect control and ±100 the full control effect
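Growth was read as firefly luciferase luminescence after a 48 h, 37 C, 5% CO2 exposure of compounds to reporter-bearing P. falciparum cultures (0.1% parasitemia, 2% hematocrit final) in Albumax-supplemented RPMI 1640.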
HCMV inh: qHTS Assay for inhibitors of the human cytomegalovirus (HCMV); HFF cells, HCMV-luciferase reporter, 72 h; active compounds read low; activity change, negative = inhibition, % at 57.5 µM; 4.5% of 410,000 active; AID 1259415, 2018; in the data active means activity change below about -60%; inconclusive means no clear call, values can overlap the other calls; inactive means above about -39%; further: on the % scale 0 is the no-effect control and ±100 the full control effect
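Luciferase read-out from HCMV-luciferase-infected HFFs (MOI 1 PFU/cell) 72 h post infection at 37C; compounds added after 16 h cell attachment; activity normalized between buffer-only basal and Salinomycin (10uM) inhibitor controls.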
Cycloheximide cs: Cycloheximide Counterscreen for Small Molecule Inhibitors of Shiga Toxin; cell reporter, cycloheximide protein synthesis inhibition counterscreen; max response, %; 12% of 300,000 active; AID 2314, 2010; in the data active means max response mostly above about 13%, no sharp cut-off; inactive means mostly below about 14%; further: read at 38.3 µM for the half of the compounds with a filed dose; 0% is about no effect
Shiga inhibitor: A qHTS for Small Molecule Inhibitors of Shiga Toxin; Vero cells, Shiga toxin protein synthesis inhibition reporter; inhibition, % at 38.7 µM; 9.2% of 290,000 active; AID 2315, 2010; in the data active means inhibition mostly above about 28%, no sharp cut-off; inactive means mostly below about 43%; further: 0% is about no effect
* hit, by the source's call; ? = inconclusive; · = no result given; [ ] = another dose, or the depositor's remark. An excerpt weighted towards active compounds, which were near 20% of everything screened. Unless noted, the call rests on the fitted dose curve; in most records, active means well fitted inhibition curve with a large enough effect; inconclusive means small, poorly fitted or top-dose-only effect, or another doubt; inactive means no such curve, though single readings can be large or run the other way.

SMILES | Pf growth 96h | Pf growth 48h | HCMV inh | Cycloheximide cs | Shiga inhibitor
COc1ccc(NC(=O)N(C)C[C@H]2Oc3ccc(NS(=O)(=O)c4cccs4)cc3C(=O)N([C@@H](C)CO)C[C@@H]2C)cc1 | · | · | 9 | · | ·
CC(C)[C@H](NC(=O)c1ccccc1)C(=O)OCC(=O)/C=C1/N(C)c2ccccc2C1(C)C | -27% | -16% | -68* | -3 | 15
Cc1ccc2nc(NC(=O)CCCC(=O)O)sc2c1 | ? | -39%[1.15 µM] | ? | -3 | 6
CCCNC(=O)c1cc(Cl)c(NC(=O)C2=C(C)OCCS2)cc1OC | 1% | ? | -35 | 21 | 27
COc1ccc2oc(C(=O)NCC3CCCO3)c(C)c2c1 (centres undefined) | 43% | 211% | 110 | 65* | 98*
O=C(Nc1ccccc1)C1=C[C@H](c2csc3ccccc23)C[C@H](OCCCCO)O1 | 8.3µM* | ? | 15 | 12* | 6
CN(CC(=O)Nc1ccc(F)cc1)C(=O)COC(=O)CNC(=O)c1ccc(Cl)cc1Cl | 16% | -5% | -28 | · | ·
Cc1occc1C(=O)N/N=C/c1ccc[nH]1 | · | · | 37 | · | ·
COc1cc(C(=O)OCC#N)ccc1OCc1c(C)noc1C | ? | -29% | 0 | -1 | 11
O=C(NCc1ccco1)C1CCN(S(=O)(=O)c2ccccc2C(F)(F)F)CC1 | ? | 10µM* | -3 | · | ·
COc1ccc(OC)c(NC(=O)CSc2nc3ccccc3cc2Cc2ccccc2)c1 | 6.6µM* | ? | 6 | -2 | 6
O=C(CN1C(=O)/C(=C\c2cccc(Br)c2)Oc2ccccc21)NCC1CCCO1 (centres undefined) | 13µM* | ? | -20 | -5 | 22
CCOc1ccccc1N1CCN(C(=O)c2cc(S(=O)(=O)N(C)C)ccc2N2CCCC2)CC1 | ? | 10µM* | -10 | · | ·
O=C(CSc1cccc[n+]1[O-])CSc1cccc[n+]1[O-] | 0.19µM* | 9.3µM* | 7 | 7 | -8
COCCn1c(=O)c2c(nc3n2CC(C)CN3CCc2ccccc2)n(C)c1=O (centres undefined) | ? | -17% | 25 | -3 | -2
O=C(NC1CC1)c1ccc(CSCc2ccccc2Cl)o1 | 24% | 1.9µM* | 0 | 26* | 18
COc1cccc(C(=O)N/N=C/C(Br)=C/c2ccccc2)c1 | -19% | 13µM* | ? | 52* | 114*
O=C(CSc1nnc(NC(=O)c2ccccc2)s1)NCc1ccco1 | 186% | 97% | 37 | 40* | 41*
CCOC(=O)c1c(S(=O)(=O)N2CCCC(C(=O)NCc3cccc(OC)c3)C2)c(C)n(C)c1C (centres undefined) | · | · | -14 | · | ·
COc1ccc(-c2cc3nc(C)c(CCC(=O)N4CCN(c5cc(C)ccc5C)CC4)c(C)n3n2)c(OC)c1 | · | · | 2 | · | ·
O=C(CSc1cccc[n+]1[O-])N1CCc2ccccc21 | 50% | 54% | 0 | 9 | 20
O=C(c1cn(-c2ccccc2)nc1-c1ccccc1)N1CCN(c2ccccn2)CC1 | -19% | ? | -19 | 23* | 29
N#Cc1nc(-c2cccc(Cl)c2)oc1NCc1cccnc1 | ? | · | 59 | 26 | 46*
COC(=O)CCn1nc(-c2ccc(C)cc2)c2ccccc2c1=O | 193% | 15% | -3 | -2 | -12
CCC(C)NC(=O)Cn1c(=O)n(CCCC(=O)NCc2ccc(C)cc2)c(=O)c2ccccc21 (centres undefined) | · | · | 6 | · | ·
SMILES | Pf growth 96h | Pf growth 48h | HCMV inh | Cycloheximide cs | Shiga inhibitor
COc1ccccc1CNC(=O)c1ccc2c(=O)n(CCCN3CCCC3=O)c(=S)[nH]c2c1 | 15µM* | ? | -30 | -1 | 1
O=[N+]([O-])c1ccc(N2CCCC2)nc1N1CCCC1 | 13% | 6% | -4 | 2 | -9
NC(=O)C1(N2CCCCC2)CCN(C(=O)c2ccc(C#CC3(O)CCCCC3)cc2)CC1 | ? | · | -4 | -4 | -3
CCOC(=O)c1c(N)sc2c1CCN(CCc1ccccc1)C2 | 175% | 0% | 7 | 2 | ·
Cc1cc2oc(C(=O)Nc3nc(-c4ccccc4)ns3)c(C)c2cc1Cl | · | · | -14 | · | ·
Cc1ccc2cc(CCNC(=O)c3ccc(C)c([N+](=O)[O-])c3)c(=O)[nH]c2c1 | 4.7µM* | ? | -35 | 1 | -5
Cc1nc2ccc(Cl)cn2c1[N+](=O)[O-] | · | · | -11 | · | ·
O=C(NC(=S)NC(=O)c1ccccc1F)c1ccccc1F | 3% | 45% | 39 | 40* | 73*
CC1CCCN(Cc2c(O)ccc3c(=O)c(Oc4ccccc4Cl)c(C(F)(F)F)oc23)C1 (centres undefined) | · | · | -14 | · | ·
Cc1ccc(-c2nnc(Sc3nc4ccccc4o3)c3ccccc23)cc1 | 4% | 12µM* | -11 | -4 | -17
O=C(COC(=O)CCSc1ccc(Cl)cc1)NCc1ccccc1Cl | 23% | -8% | ? | -1 | 12
C/C=C/C(=O)OCC(=O)Nc1nc2ccc(C)cc2s1 | 10µM* | · | 38 | 7 | -3
CCC(C)C(=O)Nc1nnc(CCc2ccccc2)s1 (centres undefined) | 63% | 38% | 65 | 19* | 27
Cc1ccc(-c2nnc(Nc3ccc(O)cc3)c3ccccc23)cc1S(=O)(=O)N1CCN(C)CC1 | · | · | -66* | · | ·
COc1ccccc1N1CCN(c2ncnc3c2cnn3-c2cccc(Cl)c2)CC1 | · | · | 7 | · | ·
Oc1csc(Cc2nc(-c3ccc4ccccc4c3)cs2)n1 | 160% | 82% | 170 | 38* | 59*
COc1cc(NC(=O)Cn2ncc(Cl)c(Cl)c2=O)c(C)cc1[N+](=O)[O-] | -30% | -7% | -96* | -12 | -33
COc1ccc(C(=O)N2CCc3ccccc32)cc1 | -29% | 11% | 35 | 30* | 46*
CCOc1ccccc1NC(=O)CSc1nnnn1-c1ccc(C(=O)OC)cc1 | 4.1µM* | 13% | -20 | -6 | -5
O=C(c1cccc(Cl)c1)C1CCCN(Cc2ccon2)C1 (centres undefined) | -20% | 35% | -22 | -1 | -23
CCOc1ccc(-c2nc(C)c(C(C)=O)n2O)cc1 | · | 27% | 109 | 6 | 16
COc1ccc(OCc2cc(C(=O)N3CCC(c4ccccc4)CC3)no2)c(Cl)c1 | 22% | -5% | 25 | 78* | 106*
